About 83,000 compounds went through this panel and 20% of them were active in at least one assay; those are over-represented in the sample as a whole.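 For each line, cells grew in 96-well plates with the test compound present at a single concentration for 48 hours.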 A number with no mark means an inactive call. Active and inactive are the calls of the source. The calls were made as follows: active = growth percent below 10; inactive = the rest.

Experimental findings from PubChem BioAssay (NCI) are described below.

For the assay, the system named is SK-MEL-2 melanoma. Description: NCI-60 one-dose screen, 48 h (100 = growth as untreated, 0 = no growth, -100 = all killed). The conditions noted are these: 10 µM unless noted.
Consider `CCCCn1cc(C(=O)/C(C#N)=C/c2cc3ccccc3nc2Cl)c2cc(OC)ccc21`, for which the growth was 115%.
Next, `CCCCNCCc1ccccn1`: 87.3%.
Take `CC(=O)C1C(=O)N(C)C(=O)N(C)C1=O`: the growth was 108%.
With `CC1(C)N=C(N)N=C(N)N1c1cccc(C(=O)Nc2cccc(S(=O)(=O)F)c2)c1`, the growth is 114%.
Next, `C[C@]12CC[C@@H]3C4=C(CC[C@H]3[C@@H]1CC[C@@H]2O)CC(=O)CC4`: 127%.
For `Oc1ccccc1OB(Oc1ccccc1O)N(CCCl)CCCl`, the growth was 104%.
On to `NC(Cc1ccc2c(c1)OCO2)c1ccc2c(c1)OCO2` (centres undefined), for which the growth was 107%.
Turning to `COc1ccc(-c2ccc(OC)c(OC)c2OC)cc1`, the growth is 24%.
Take `CC1(C)N=C(N)N=C(N)N1c1ccc(CCCCc2ccc(S(=O)(=O)F)cc2)c(Cl)c1`: the growth is 30.6%.
The result for `COc1ccc(C2=NN(c3ccccc3)C(c3sc(N(CCCl)CCCl)nc3Cl)C2)cc1` (centres undefined) reads 91.3%; that for `N#CC1c2ccccc2C=CN1C(=O)c1ccc(N(CCCl)CCCl)cc1` (centres undefined), 104%.
For the molecule `CSc1ccccc1NP1(=O)OCC(C)([N+](=O)[O-])CO1` (centres undefined), the growth was 112%.
Next, `C/C(=N/OC(=O)N(C)C)c1cc(Cl)ccc1Cl`: 95.7%.
The result for `CCC(C)[C@H]1O[C@]2(C=C[C@@H]1C)C[C@@H]1C[C@@H](C/C=C(\C)[C@@H](OC3C[C@H](OC)C(O[C@H]4C[C@H](OC)[C@@H](O)[C@H](C)O4)[C@H](C)O3)[C@@H](C)/C=C/C=C3\CO[C@@H]4[C@H](O)C(C)=C[C@@H](C(=O)O1)[C@]34O)O2` (some centres undefined) reads -57.2% (active).
